C diff HTS – blocks growth of Clostridium difficile; Clostridium difficile clinical isolate growth, OD600, 24 h; active compounds read low; growth activity, negative = inhibition, % at 16 µg/mL (by protocol); 86,000 tested, 0.25% active;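 active = mean growth activity at or below -80% and every replicate also at or below -80%; inconclusive = mean at or below -80% but some replicate above -80%; inactive = mean growth activity above -80%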
T cruzi growth-1 – T. cruzi proliferation inhibition; AID 624255; T. cruzi beta-gal in NIH3T3, GalScreen luminescence, 90 h; 77,000 tested, 5.9% active; inhibition, % at 8.34 µM;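 active = mean inhibition above about 93%, with at least 55% of replicates each passing it, limit read from the data, passing the limit was not always enough; inconclusive = only one of those two conditions holds; inactive = neither condition holds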
T cruzi growth-2 – inhibitors of T. cruzi proliferation. shares compounds with T cruzi growth-1. 5,600 tested, 72% active. inhibition, % at 8.35 µM. T. cruzi beta-gal in NIH3T3, GalScreen luminescence, 90 h;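 active = mean replicate inhibition above about 95% and at least 55% of replicates individually reaching it, limit read from the data; inconclusive = only one of the two criteria is met; inactive = neither criterion is met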
T cruzi growth-3 – blocks T. cruzi growth in NIH3T3 host cells; shares compounds with T cruzi growth-1; T. cruzi beta-gal in NIH3T3, GalScreen luminescence, 90 h; inhibition, % at 2.09 µM; 5,600 tested, 21% active; AID 651740;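 active = mean inhibition above about 95%, with at least 55% of replicates also reaching it, limit read from the data; inconclusive = meets just one of the two conditions; inactive = meets neither condition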
NIH3T3 tox – cytotoxicity in mouse NIH/3T3 fibroblasts; shares compounds with T cruzi growth-1; 5,600 tested, 14% active; NIH/3T3 viability, CellTiter-Glo ATP luminescence, 90 h; cytotoxicity (signal decrease), % at 8.35 µM;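 active = mean signal decrease across replicates above about 35% based on untreated-well scatter, with enough replicates individually passing, limit read from the data; inconclusive = no rule stated though some were filed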
NIH3T3 tox 2 – NIH/3T3 (mouse) viability loss; NIH/3T3 viability, CellTiter-Glo ATP luminescence, 90 h; 5,600 tested, 56% active; inhibition, % at 24.9 µM; shares compounds with T cruzi growth-1;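 active = mean loss of cell viability signal at or above a set limit, and enough replicates individually reaching it; inconclusive = meets only the mean limit or only the replicate share; inactive = meets neither condition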
Hits are given with their value. Many of the other results were omitted from the sample, so hits are more common in it than they were.

Screening CN1C(=O)c2cc(NC(=O)c3ccc(F)c(F)c3)ccc2OC[C@@H]2O[C@@H](CC(=O)N[C@@H]3CCN(Cc4ccccc4)C3)CC[C@H]21 returned C diff HTS inactive, T cruzi growth-1 101, T cruzi growth-2 108, T cruzi growth-3 inactive, NIH3T3 tox inactive and NIH3T3 tox 2 inactive.
C[C@H](CO)N1C[C@H](C)[C@@H](CN(C)S(=O)(=O)c2ccc(F)cc2)Oc2ccc(NC(=O)CCCN(C)C)cc2C1=O was read as C diff HTS inactive and T cruzi growth-1 inactive.
`CO[C@H]1CN(C)C(=O)c2ccc(NC(=O)NC(C)C)cc2OC[C@@H](C)N(C(=O)CC2CC2)C[C@H]1C` gave C diff HTS inactive and T cruzi growth-1 inactive.
Screening C[C@H](CO)N1C[C@H](C)[C@H](CN(C)C(=O)Cc2cccnc2)Oc2ncc(-c3ccccc3)cc2C1=O returned T cruzi growth-1 inactive.
`C[C@@H]1CN([C@@H](C)CO)C(=O)c2cc(C3=CCCCC3)cnc2O[C@@H]1CN(C)C(=O)Nc1ccc(F)cc1` gave C diff HTS inactive and T cruzi growth-1 inactive.
C[C@@H]1CN([C@@H](C)CO)S(=O)(=O)c2ccc(-c3ccncc3)cc2O[C@@H]1CN(C)Cc1ccccn1 was read as C diff HTS inactive and T cruzi growth-1 inactive.
Screening Cc1ccc(S(=O)(=O)Nc2cccc3c2O[C@H](CN(C)CC2CC2)[C@H](C)CN([C@H](C)CO)C3=O)cc1 returned C diff HTS inactive and T cruzi growth-1 inactive.
COc1ccc2c3c(n(C)c2c1)[C@@H](CO)N(C(=O)c1cnccn1)CC31CN(C(=O)c2cnccn2)C1 was read as C diff HTS inactive.
`CCC(=O)N(CC1CCC1)C[C@H]1[C@H](c2ccccc2)[C@@H](CO)N1C(C)=O` gave C diff HTS inactive and T cruzi growth-1 inactive.
COCC(=O)N1[C@H](CO)[C@@H](c2ccccc2)C12CN(C(=O)Nc1ccccc1F)C2 was read as C diff HTS inactive.
For CN1C(=O)c2cc(NC(=O)c3cccs3)ccc2OC[C@@H]2O[C@H](CC(=O)NCC3CC3)CC[C@H]21 the results were C diff HTS inactive and T cruzi growth-1 inactive.
For COc1ccc(S(=O)(=O)N(C)C[C@H]2Oc3ccc(NS(=O)(=O)c4c(C)noc4C)cc3C(=O)N([C@H](C)CO)C[C@H]2C)cc1 the results were C diff HTS inactive and T cruzi growth-1 inactive.
Screening CO[C@H](CN(C)C(=O)Nc1ccc(C(F)(F)F)cc1)[C@H](C)CN(Cc1ccccc1Cl)[C@H](C)CO returned T cruzi growth-1 105, T cruzi growth-2 110, T cruzi growth-3 inactive, NIH3T3 tox 46 and NIH3T3 tox 2 105.
Screening COc1ccc(CN(C)C[C@H]2OCCCC[C@@H](C)Oc3ccc(NC(=O)C4CCCCC4)cc3C(=O)N([C@@H](C)CO)C[C@H]2C)cc1 returned T cruzi growth-1 105, T cruzi growth-2 inactive, T cruzi growth-3 inactive, NIH3T3 tox inactive and NIH3T3 tox 2 76.
O=C(c1cccc(F)c1)N1CCCCN2[C@H](CO)[C@@H](c3ccc(/C=C/c4ccccc4)cc3)[C@@H]2C1 was read as C diff HTS inactive, T cruzi growth-1 108.8, T cruzi growth-2 100.2, T cruzi growth-3 inactive, NIH3T3 tox inactive and NIH3T3 tox 2 inactive.
Screening C[C@H]1CN([C@@H](C)CO)C(=O)CCCn2cc(nn2)CO[C@@H]1CN(C)Cc1ccccc1 returned T cruzi growth-1 inactive.
`C[C@@H]1CN([C@H](C)CO)S(=O)(=O)c2ccc(C#CC3CC3)cc2O[C@@H]1CN(C)CC1CC1` gave T cruzi growth-1 inactive.
`C[C@@H]1CCCCO[C@H](CN(C)C(=O)C2CCCCC2)[C@@H](C)CN([C@@H](C)CO)C(=O)c2cc(NC(=O)CCC(F)(F)F)ccc2O1` gave C diff HTS inactive and T cruzi growth-1 inactive.
O=C(c1cccc(F)c1)N1CCCCN2[C@@H](CO)[C@@H](c3ccc(/C=C/c4ccccc4)cc3)[C@@H]2C1 was read as C diff HTS inactive, T cruzi growth-1 109.1, T cruzi growth-2 101.4, T cruzi growth-3 inactive, NIH3T3 tox 65.9 and NIH3T3 tox 2 104.9.
`COc1ccccc1NC(=O)N1CCCCN2[C@H](C1)[C@H](c1ccc(-c3cccc(F)c3)cc1)[C@@H]2CO` gave C diff HTS inactive and T cruzi growth-1 inactive.
For COc1cccc(NC(=O)N(C)C[C@H]2Oc3ncc(C#Cc4ccncc4)cc3C(=O)N([C@@H](C)CO)C[C@@H]2C)c1 the results were C diff HTS inactive.
Screening COc1ccc(S(=O)(=O)Nc2ccc3c(c2)C(=O)N([C@H](C)CO)C[C@@H](C)[C@H](CN(C)C(=O)Nc2ccccc2)OCCCC[C@@H](C)O3)cc1 returned C diff HTS inactive and T cruzi growth-1 inactive.
C[C@@H]1CN([C@H](C)CO)S(=O)(=O)c2ccc(C3=CCCCC3)cc2O[C@@H]1CN(C)CC1CC1 was read as T cruzi growth-1 inactive.
`C[C@@H]1CCCCO[C@H](CN(C)CC2CCCCC2)[C@H](C)CN([C@@H](C)CO)C(=O)c2cc(NC(=O)c3ccccc3)ccc2O1` gave C diff HTS inactive and T cruzi growth-1 inactive.
Screening OC[C@@H]1[C@@H](c2ccc(-c3ccc(F)cc3)cc2)[C@H]2CN(Cc3cccnc3)CCCCN12 returned C diff HTS inactive, T cruzi growth-1 113, T cruzi growth-2 inactive, T cruzi growth-3 inactive, NIH3T3 tox inactive and NIH3T3 tox 2 102.
`OC[C@@H]1[C@H](c2ccc(-c3cccc(F)c3)cc2)[C@H]2CN(Cc3cncnc3)CCCCN12` gave C diff HTS inactive, T cruzi growth-1 95.6, T cruzi growth-2 inactive, T cruzi growth-3 inactive, NIH3T3 tox inactive and NIH3T3 tox 2 102.1.
`COc1ccc(NC(=O)Nc2ccc3c(c2)CC(=O)N([C@@H](C)CO)C[C@@H](C)[C@@H](CN(C)S(=O)(=O)c2ccc(OC)cc2)O3)cc1` gave C diff HTS inactive and T cruzi growth-1 inactive.
O=C(NCC1CC1)[C@H]1[C@H](CO)[C@H]2Cn3c(ccc(-c4ccccc4)c3=O)[C@H]2N1Cc1cocn1 was read as C diff HTS inactive, T cruzi growth-1 97.6, T cruzi growth-2 inactive, T cruzi growth-3 inactive, NIH3T3 tox inactive and NIH3T3 tox 2 inactive.
COc1ccc(S(=O)(=O)Nc2ccc3c(c2)C(=O)N([C@H](C)CO)C[C@@H](C)[C@@H](CN(C)Cc2ccc(-c4ccccc4)cc2)O3)cc1 was read as C diff HTS inactive and T cruzi growth-1 inactive.

Assay outcomes as filed in PubChem BioAssay.
